In PubChem BioAssay (Tox21) one finds Potency data, which are given here for four molecules.

Inconclusive results are not listed. The source made the active and inactive calls. Unless noted, the call rests on the fitted dose curve; in most records, active means well fitted curve in the direction sought with a large enough effect in the repeat runs; inconclusive means weak or mixed curves; inactive means no such curve, though single readings can be large; an effect the other way counts as inactive or inconclusive.

A short description of assay [1]: qHTS assay to identify small molecule antagonists of the estrogen receptor alpha (ER-alpha) signaling pathway using the BG1 cell line in the presence of 0.1 nM 17-beta-estradiol - cell viability counter screen (AID 1259241). Further: nearly all actives have a fitted effect of over 40% in size. In outline:
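Measures cytotoxicity alongside the ER-alpha antagonist readout: VM7Luc4E2 cells, charcoal-stripped serum, 0.1 nM 17beta-estradiol final, 22 hr compound incubation at 37C, CellTiter-Fluor fluorescence.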

A short description of assay [2]: qHTS assay to identify small molecule HDAC inhibitors (AID 1259364). Further: top concentration of the series differs between compounds; nearly all actives have a fitted effect of over 45% in size. The essentials: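 Wild-type HCT-116 cells, plated overnight at 37 C, exposed to compounds 2 hr at 37 C; luminogenic HDAC-Glo substrate then added 30 min at room temperature. Luminescence reports relative endogenous class I/II HDAC activity.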
(Quantitative high-throughput screening tests each substance at several concentrations.)

Assay [3] is described as follows: qHTS assay to identify small molecule HDAC inhibitors - cell viability counter screen (AID 1259365). Further: series mostly up to about 92 µM; nearly all actives have a fitted effect of over 50% in size. The essentials: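 Following a 2hr exposure of overnight-plated wild-type HCT-116 cells to DMSO-delivered compounds, CellTiter-Glo was added and luminescence recorded after 30min at room temperature.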
Assay [4] can be described thus: qHTS assay to identify small molecule agonists of the sonic hedgehog signaling (Shh) pathway - cell viability counter screen (AID 1259366). Further: nearly all actives have a fitted effect of over 50% in size. Further: potency means the concentration at half of the fitted maximal effect. The essentials: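 After a 4hr attachment at 37C, NIH/3T3 cells bearing an integrated Gli1-driven luciferase reporter were dosed with compounds. Treatment lasted 24hr, with the final hour including CellTiter-Fluor for a fluorescence viability measurement.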

Assay [5] is described as follows: qHTS assay to identify small molecule antagonists of the sonic hedgehog signaling (Shh) pathway - cell viability counter screen (AID 1259367). Further: nearly all actives have a fitted effect of over 55% in size. The essentials:
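NIH/3T3-derived Gli1-Luc reporter cells (2,000 per well) rested 4 hr at 37 C, then received DMSO compounds plus conditioned medium. After 23 hr of treatment, CellTiter-Fluor was added for 1 hr at 37C and fluorescence read.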

Assay [6] is described as follows: qHTS assay to identify small molecule agonists of the sonic hedgehog signaling (Shh) pathway (AID 1259368; calls by dose curve;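 further: NIH/3T3-derived 3T3Gli1-Luc cells carrying a stable Gli1-driven firefly luciferase reporter; series mostly up to about 92 µM; nearly all actives have a fitted effect of over 15% in size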). In outline: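 NIH/3T3-derived 3T3Gli1-Luc cells with stably integrated Gli1-driven firefly luciferase, 2,000 cells/well, compounds added after 4 hr. Incubated 24 hr at 37C, 5% CO2; luminescence read after 30 min with luciferase reagent at room temperature.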

The target in assay [7] is Estrogen receptor (Homo sapiens) (UniProt P03372). Kind of assay: qHTS assay to identify small molecule antagonists of the estrogen receptor alpha (ER-alpha) signaling pathway using the BG1 cell line in the presence of 0.1 nM 17-beta-estradiol (AID 1259244). Further: nearly all actives have a fitted effect of over 50% in size. Further: potency means the concentration at half of the fitted maximal effect. The essentials:
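VM7Luc4E2 cells (endogenous full-length ER-alpha, 4×ERE-luciferase), kept 5 days in phenol red-free, charcoal-stripped FBS medium; 4,000 cells/well. Compounds added with 0.1 nM (final) 17beta-estradiol, 22 hr at 37C; luminescence read with ONE-Glo after 30 min.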

Chain of Estrogen receptor (Homo sapiens) (P03372 whole entry, looked up): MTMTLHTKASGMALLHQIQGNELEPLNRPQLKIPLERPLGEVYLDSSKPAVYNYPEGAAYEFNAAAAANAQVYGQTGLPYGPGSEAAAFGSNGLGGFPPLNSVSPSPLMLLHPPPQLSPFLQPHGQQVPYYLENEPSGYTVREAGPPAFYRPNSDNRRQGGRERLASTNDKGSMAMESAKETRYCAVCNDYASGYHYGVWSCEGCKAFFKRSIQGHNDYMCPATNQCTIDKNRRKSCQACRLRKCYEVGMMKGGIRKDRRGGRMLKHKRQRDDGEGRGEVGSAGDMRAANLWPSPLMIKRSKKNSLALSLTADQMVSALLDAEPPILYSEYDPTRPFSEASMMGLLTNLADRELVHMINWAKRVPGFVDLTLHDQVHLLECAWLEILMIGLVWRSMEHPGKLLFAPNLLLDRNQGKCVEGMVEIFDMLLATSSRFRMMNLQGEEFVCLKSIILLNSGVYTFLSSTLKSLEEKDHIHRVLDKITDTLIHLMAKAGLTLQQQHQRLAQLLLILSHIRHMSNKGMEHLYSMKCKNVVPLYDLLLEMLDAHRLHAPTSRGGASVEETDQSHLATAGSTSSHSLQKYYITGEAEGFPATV

On to `CCCCSP(=O)(SCCCC)SCCCC`, for which the Potency entry in assay [1], in assay [2], in assay [3], in assay [4], in assay [5] and in assay [6] was “inactive” each time.

`CC(C)(c1ccccc1)c1ccc(O)cc1`: the Potency result in assay [1], in assay [2], in assay [3] and in assay [6] was “inactive” in each case. Moreover, the Potency is 61.1 µM (active) in assay [7] and 60.6 µM (active) in assay [4].

For the molecule `CCOC(=O)c1ccccc1N`, the Potency result in assay [1], in assay [7], in assay [2], in assay [4], in assay [5] and in assay [6] was “inactive” throughout.

Take `CCCCOCC1CO1` (stereo not given): the Potency result in assay [1], in assay [7], in assay [2], in assay [3], in assay [4] and in assay [5] was “inactive” throughout. In assay [6], the Potency entry is “inactive”.
